A short description of experiment [1]: reducers of endogenous Her2 protein level, primary screen, SKBR3 breast tumor cells, AlphaScreen, ATP viability (AID 461;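 active = Her2 level under about 52% in both replicate screens, with viability over 70% of control, limit read from the data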;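 as to Her2 level: lower value means less Her2 protein in the cells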;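 as to viability: percent of carrier control wells set as 100% viability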). To be noted: 18-24 h, measured here: SKBR3 viability, ATP luminescence, at 10 µM.
Experiment [2] addresses Receptor tyrosine-protein kinase erbB-2 (Homo sapiens) (UniProt P04626). The experiment is described as above. The note with it: 18-24 h, at 10 µM, stronger effect = lower value.
Experiment [3] is described as follows: SK-BR-3 cell growth inhibitors, pilot screen, 24 h, human (AID 572;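 active = viability at or below 10% of carrier control in both of two separate runs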;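 also: compound exposure lasted between 18 and 24 h rather than exactly 24 h; 100% = carrier-treated control wells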). The note with it: SK-BR-3 viability, CellTiter-Glo luminescence, at 10 µM, stronger effect = lower value.
Experiment [4] is described as follows: HUVEC growth inhibition – cell-based, human, primary screen (AID 575;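 active = viability at or below 30% in both replicate assays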;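 also: 100% = median of untreated cell wells with 0.1% DMSO on each plate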). To be noted: HUVEC proliferation, CellTiter-Glo luminescence, 72 h; at 10 µM; stronger effect = lower value. (ATP-based viability assays read luminescence as a measure of living cells.)
Experiment [5] is described as follows: growth inhibitors of H69AR lung tumor, primary screen, human, duplicate replicates (AID 580;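 active = viability at or under a set limit in both replicates, limit being median viability minus 3 SD, cut at about 48% in these data, passing the limit was not always enough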;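 also: 100% = mean luminescence of untreated wells and 0% = no signal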). To be noted: H69AR lung tumor cells viability, ATP luminescence, 72 h; at 10 µM; stronger effect = lower value.
A short description of experiment [6]: reversal of MRP1-mediated doxorubicin resistance, pilot screen, H69AR cells, doxorubicin co-treatment (AID 601;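 active = viability loss from added drug above about 55%, and viability with drug at most 40%, in both replicates, limit read from the data, passing the limit was not always enough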). To be noted: CellTiter-Glo, 72 h, at 10 µM; for differential viability (reversal): stronger effect = higher value.
Experiment [7] in a line: 384-well plate pilot, post-Golgi transport modulator project, inhibition of yeast transport mutant growth (AID 636; in the data active = inhibition above about 31%). The note with it: absorbance 615 nm, about 18 h, stronger effect = higher value.
A short description of experiment [8]: growth suppression of yeast trafficking mutant, preliminary HTS, modulators of trafficking downstream of Golgi apparatus project, 1536-format plate, OD 615 nm (AID 637; in the data active = inhibition above about 30%). The note with it: yeast transport mutant growth, absorbance 615 nm, 18 h; stronger effect = higher value.
A short description of experiment [9]: OD615 S. cerevisiae growth inhibition, permissive medium, pilot counter-assay, permissive growth control for S. cerevisiae lifespan shortening project (AID 705). To be noted: OD615, 24 h, at 10 µM, stronger effect = higher value.
A short description of experiment [10]: Restrictive medium S. cerevisiae growth inhibition, OD615, pilot screen of yeast lifespan reduction project, restrictive growth control (AID 706;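 active = growth inhibition above a set limit, 3 SD over mean compound inhibition, in both replicates, cut at about 43% in these data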;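 also: modified DeaD lifespan yeast strain shifted to restrictive glucose medium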). The note with it: OD615, 48 h, at 10 µM, stronger effect = higher value.
Experiment [11] can be described thus: viability gain of MRP-1-high H69AR cells under doxorubicin, pilot screen, MRP-1 activator project, CellTiter-Glo, duplicate (AID 807;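 active = viability increase at or above a cutoff of the median across tested compounds plus 3 SD, cut at about 8.5% in these data, passing the limit was not always enough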;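 also: compound pretreatment 18-22 h then 72 h combined with doxorubicin; 0% = doxorubicin alone and 100% = vehicle without doxorubicin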). The note with it: H69AR viability with doxorubicin, CellTiter-Glo luminescence; at 10 µM; stronger effect = higher value.
A short description of experiment [12]: growth suppression of beta-catenin knockout HCT116, pilot screen, human colon tumor cells (AID 823;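 active = cell viability at or below a set limit in both duplicate runs, the limit being the all-compound median minus 4 SD, cut at about 23% in these data, passing the limit was not always enough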;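 also: 0% = wells killed by 20 µM Hyamine and 100% = untreated DMSO cell wells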). The note with it: CellTiter-Glo, 60 h, at 10 µM, stronger effect = lower value.
A short description of experiment [13]: growth suppression of PTEN-deleted HCT116, pilot screen, cell-based, HCT116 clonal line, CellTiter-Glo (AID 824;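 active = viability at or below 27.92% in each of two runs, the all-compound median minus 4 SD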;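 also: 0% = 20 µM Hyamine control and 100% = vehicle cell control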). To be noted: 60 h, at 10 µM, stronger effect = lower value.
Experiment [14] in a line: inhibitors of the yeast RAM network, pilot screen, dse1pr::URA3 reporter, 5-FOA selection (AID 869;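 active = inhibition over a set limit, the all-compound mean plus 3 SD, in both replicate runs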;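 also: 0% = DMSO wells with no growth and 100% = 10 µM 1-NA-PP1 with full growth; RAM network block rescues cells from 5-FOA so hits raise OD615 growth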). To be noted: S. cerevisiae dse1pr::URA3 5-FOA growth, OD615, 2 d; at 10 µM; stronger effect = higher value; strain carries analog-sensitive mutant Cbk1 kinase.
The nature of experiment [15]: RAM signaling pathway blockade in yeast – S. cerevisiae, Pdr1DBD-CYC8 efflux-inhibited sensitized strain, primary screen (AID 1298;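 active = RAM network inhibition above 8.4% in each of two replicates, 3 SD over the compound average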;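 also: 0% = DMSO untreated cells without growth and 100% = 10 µM 1-NA-PP1 full growth; higher means more yeast growth rescued from 5-FOA killing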). To be noted: S. cerevisiae cbk1-as DSE1-URA3 strain, 5-FOA growth OD615, 2 d; at 50 µM; stronger effect = higher value.
Where [16] appears, read: H69AR cells + 2 uM doxorubicin, measured here: viability with 2 uM doxorubicin, stronger effect = lower value.
[17] abbreviates: H69AR cells, compound alone cytotoxicity.

These results are taken from PubChem BioAssay.

Results filed as inconclusive are left out. Active and inactive are the calls of the source.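 The calls were made as follows, unless noted: active = growth inhibition above 25% in both replicates, a cutoff set 3 SD above the mean; inconclusive = above 25% in only one replicate; inactive = the rest.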

Receptor tyrosine-protein kinase erbB-2 (Homo sapiens), sequence (P04626 whole entry, looked up): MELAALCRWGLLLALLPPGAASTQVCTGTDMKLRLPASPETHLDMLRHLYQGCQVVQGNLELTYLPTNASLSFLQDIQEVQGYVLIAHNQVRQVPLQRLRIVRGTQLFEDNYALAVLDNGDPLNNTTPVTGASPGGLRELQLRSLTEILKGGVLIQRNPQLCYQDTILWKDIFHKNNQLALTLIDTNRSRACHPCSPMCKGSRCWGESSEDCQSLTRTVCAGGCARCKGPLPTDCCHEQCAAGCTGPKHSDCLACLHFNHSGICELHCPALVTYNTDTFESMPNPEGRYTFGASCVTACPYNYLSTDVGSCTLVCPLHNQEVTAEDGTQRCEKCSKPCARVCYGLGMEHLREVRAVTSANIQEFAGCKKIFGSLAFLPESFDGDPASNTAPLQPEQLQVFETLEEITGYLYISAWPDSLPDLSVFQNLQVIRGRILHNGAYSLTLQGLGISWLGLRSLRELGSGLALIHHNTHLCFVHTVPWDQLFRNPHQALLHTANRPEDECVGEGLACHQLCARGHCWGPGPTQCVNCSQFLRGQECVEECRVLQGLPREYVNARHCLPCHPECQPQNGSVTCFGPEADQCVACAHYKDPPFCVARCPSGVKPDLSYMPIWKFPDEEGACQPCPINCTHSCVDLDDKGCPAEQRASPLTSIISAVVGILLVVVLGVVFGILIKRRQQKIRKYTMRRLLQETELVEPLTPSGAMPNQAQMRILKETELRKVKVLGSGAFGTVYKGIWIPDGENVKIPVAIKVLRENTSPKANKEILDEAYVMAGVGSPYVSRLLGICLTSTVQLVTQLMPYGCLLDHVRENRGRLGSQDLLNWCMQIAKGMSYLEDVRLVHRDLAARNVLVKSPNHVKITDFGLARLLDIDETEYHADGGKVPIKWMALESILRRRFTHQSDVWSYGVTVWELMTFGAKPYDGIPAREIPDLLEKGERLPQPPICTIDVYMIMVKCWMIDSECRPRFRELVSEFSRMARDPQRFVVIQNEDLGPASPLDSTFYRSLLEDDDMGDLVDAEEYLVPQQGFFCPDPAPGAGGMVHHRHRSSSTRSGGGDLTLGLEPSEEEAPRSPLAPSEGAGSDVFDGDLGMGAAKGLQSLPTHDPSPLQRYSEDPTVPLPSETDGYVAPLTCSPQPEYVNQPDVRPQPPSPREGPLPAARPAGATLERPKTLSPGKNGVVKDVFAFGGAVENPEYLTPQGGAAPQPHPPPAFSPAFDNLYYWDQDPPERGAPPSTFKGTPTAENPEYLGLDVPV

As usually defined, the viability is a read-out of living cells in per cent, often relative to untreated cells. Usually inhibition stands for the relative decrease from the control value, in per cent. `CCCCCn1c(CN2CCN(C(=O)c3ccco3)CC2)nc2c1c(=O)n(C)c(=O)n2C`: the viability in experiment [1] was 96.5%; in [3] it was 96.5% (inactive); in experiment [4], 92.8% (inactive); in experiment [5], 77.5% (inactive); in experiment [6] (setting [16]), 49.5%; in experiment [6] (setting [17]) it was 77.5%. In addition, the viability in experiment [12] was 93.6% (inactive); in experiment [13] it was 93.2% (inactive). In addition, in [2], the Her2 level was 103% (inactive). For the same molecule, the differential viability (reversal) in experiment [6] (H69AR cells + 2 uM doxorubicin) was 27.9% (inactive). Further, the inhibition in experiment [7] was -5.6% (inactive); in [8] it was -5.83% (inactive); in experiment [14] it was -0.2% (inactive). Moreover, the growth inhibition in [9] is -0.285% (inactive); in experiment [10], -8.78% (inactive). In addition, in experiment [11], the viability increase is -2.57% (inactive). Besides, the RAM network inhibition in [15] is 1.17% (inactive).

For the molecule `CCCC(=O)NCCc1cc2c(C)ccc(C)c2[nH]c1=O`, the viability in experiment [1] is 106%; in experiment [3], 106% (inactive); in [4] it was 110% (inactive); in experiment [5], 98.8% (inactive); in [6] (setting [16]), 86.7%; in [6] (setting [17]), 98.8%. Further, the results for the viability in experiment [12] and in experiment [13] were 111% (inactive) and 103% (inactive), respectively. In addition, the Her2 level in experiment [2] was 93% (inactive). In experiment [6] (H69AR cells + 2 uM doxorubicin), the differential viability (reversal) is 12.1% (inactive). Besides, the inhibition in experiment [7] was -5.6% (inactive); in [8] it was 9.33% (inactive); in experiment [14], 0.625% (inactive). Further, the growth inhibition in experiment [9] was -4.56% (inactive); in experiment [10], -10.1% (inactive). The viability increase in experiment [11] is -0.5% (inactive). For the same molecule, in [15], the RAM network inhibition is 0.95% (inactive).

With `O=C(Nc1ccc(N2CCCC2)cc1)c1ccc(Br)o1`, the viability was 93.5% in experiment [1]; 93.5% (inactive) in experiment [3]; 94.3% (inactive) in [4]; 101% (inactive) in experiment [5]; 85.2% in [6] (setting [16]); 101% in experiment [6] (setting [17]). The values for the viability in [12] and in experiment [13] were 94% (inactive) and 92.3% (inactive), respectively. The Her2 level in experiment [2] was 93.5% (inactive). Moreover, the differential viability (reversal) in [6] (H69AR cells + 2 uM doxorubicin) was 15.6% (inactive). The inhibition is 0.27% (inactive) in experiment [7], 1.97% (inactive) in [8] and 3.5% (inactive) in experiment [14]. For the same molecule, the growth inhibition in experiment [9] was 3.95% (inactive); in experiment [10], 14.9% (inactive). For the same molecule, the viability increase in experiment [11] is -0.48% (inactive). Besides, the RAM network inhibition in [15] is 6.03% (inactive).

As for `CN(C)S(=O)(=O)c1ccc2c(c1)c(=O)c(C(=O)NCCCN1CCCCCC1)cn2C`, the viability was 110% in [1]; 110% (inactive) in experiment [3]; 90.7% (inactive) in experiment [4]; 102% (inactive) in experiment [5]; 106% in [6] (setting [16]); 102% in experiment [6] (setting [17]). Further, the viability was 103% (inactive) in experiment [12] and 99.5% (inactive) in [13]. Besides, the Her2 level in [2] was 105% (inactive). Further, the differential viability (reversal) in [6] (H69AR cells + 2 uM doxorubicin) was -4.19% (inactive). Moreover, the inhibition was -1.03% (inactive) in [7], -7.83% (inactive) in experiment [8] and 0.785% (inactive) in experiment [14]. For the same molecule, the results for the growth inhibition in [9] and in [10] were 9.68% (inactive) and 8.09% (inactive), respectively. Besides, the viability increase in experiment [11] was -1.28% (inactive). Moreover, in [15], the RAM network inhibition was 0.76% (inactive).

Take `COc1ccc(C)cc1NC(=O)C1CCN(S(=O)(=O)c2cccc3cccnc23)CC1`: the viability in experiment [1] was 80.5%; in experiment [3], 80.5% (inactive); in experiment [4] it was 102% (inactive); in experiment [5] it was 90.9% (inactive); in [6] (setting [16]), 86.1%; in experiment [6] (setting [17]), 90.9%. Besides, the viability was 95.3% (inactive) in experiment [12] and 86% (inactive) in experiment [13]. Further, the Her2 level in [2] is 94.5% (inactive). The differential viability (reversal) in [6] (H69AR cells + 2 uM doxorubicin) is 4.79% (inactive). The values for the inhibition in experiment [7], in experiment [8] and in [14] were -5.33% (inactive), -1.48% (inactive) and 1.77% (inactive), respectively. The growth inhibition in [9] is -0.795% (inactive); in [10], -2.36% (inactive). Moreover, in [11], the viability increase is -2.44% (inactive). Moreover, in experiment [15], the RAM network inhibition was 4.45% (inactive).
